Results: PubChem BioAssay
A number with no mark means an inactive call. A call without a number means that no potency is given here. For part of these data: Potency and affinity values are given separately. The source made the active and inactive calls. Unless noted, the rule behind the calls is not given here.

Key:
[1] = antimalarial activity against Dd2 strain (AID 2302;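 active = growth inhibition above 50% at the single 2 µM test dose, taken to imply half-maximal potency below 2 µM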); conditions: P. falciparum Dd2 in RBCs, LDH growth readout, 72 h; at 2 µM; active compounds read high
[2] = HepG2 cytotoxicity, primary screen, cytotoxicity control for P. falciparum antimalarial project, cell-based, ATP luminescence (AID 2303;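 active = inhibition above 50%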); conditions: HepG2 viability, 24-48 h, at 10 µM, active compounds read high
[3] = target: L-lactate dehydrogenase (Plasmodium falciparum (isolate CDC / Honduras)) (UniProt Q27743); assay: PfLDH activity inhibition – cell lysate, 3D7 strain, counter-screen for P. falciparum growth inhibition project (AID 2304); conditions: P. falciparum 3D7 crude extract, LDH APAD/NBT absorbance; at 2 µM; active compounds read high
[4] = inhibition of 3D7 malaria parasite growth – strain 3D7 (AID 2306); conditions: P. falciparum 3D7 erythrocytic growth, LDH absorbance, 72 h; at 2 µM; active compounds read high
[5] = target: Calcium-dependent protein kinase 1 (Plasmodium falciparum (isolate 3D7)) (UniProt P62344); assay: PfCDPK1 kinase inhibitors, biochemical, TCAMS library (AID 1159585; cut-off not given, nearly all actives have IC50 up to about 0.98 µM;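 note: inhibitors leave more ATP so luminescence rises with inhibition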); conditions: recombinant PfCDPK1, Kinase-Glo ATP depletion luminescence
[6] = target: Plasmodium falciparum protein kinase 6 (PK6, PF3D7_1337100) (UniProt Q8IDW1); assay: PfPK6 kinase inhibitors, biochemical, TCAMS library (AID 1159586); conditions: recombinant PfPK6, Kinase-Glo ATP depletion luminescence
[7] = target: Protein kinase 7 (PK7), Plasmodium falciparum 3D7 (PF3D7_0213400) (UniProt Q7YTF7); assay: inhibition of Plasmodium PK7 catalytic activity – biochemical, TCAMS antimalarial set, Kinase-Glo luminescence (AID 1159587); conditions: recombinant PfPK7, Kinase-Glo ATP depletion luminescence
[8] = target: Calcium-dependent protein kinase 4 (Plasmodium falciparum (isolate 3D7)) (UniProt Q8IBS5); assay: PfCDPK4 kinase inhibitors, biochemical, TCAMS library (AID 1159588; cut-off not given, nearly all actives have IC50 up to about 0.91 µM); conditions: recombinant PfCDPK4, Kinase-Glo ATP depletion luminescence
Calcium-dependent protein kinase 4 (Plasmodium falciparum (isolate 3D7)), sequence (Q8IBS5 whole entry, looked up): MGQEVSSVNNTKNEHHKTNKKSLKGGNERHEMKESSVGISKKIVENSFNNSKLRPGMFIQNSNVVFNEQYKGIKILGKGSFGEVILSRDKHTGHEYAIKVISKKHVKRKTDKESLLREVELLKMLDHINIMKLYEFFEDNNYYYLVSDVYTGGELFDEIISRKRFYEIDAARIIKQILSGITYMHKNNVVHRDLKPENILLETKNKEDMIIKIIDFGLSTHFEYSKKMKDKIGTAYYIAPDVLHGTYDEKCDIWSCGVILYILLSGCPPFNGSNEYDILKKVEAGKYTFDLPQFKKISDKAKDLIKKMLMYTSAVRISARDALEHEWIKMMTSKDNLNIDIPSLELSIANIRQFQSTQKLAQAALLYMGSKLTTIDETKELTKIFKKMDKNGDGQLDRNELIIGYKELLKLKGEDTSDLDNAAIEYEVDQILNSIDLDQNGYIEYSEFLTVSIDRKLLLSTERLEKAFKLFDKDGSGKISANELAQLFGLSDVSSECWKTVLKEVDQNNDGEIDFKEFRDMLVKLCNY

Protein kinase 7 (PK7), Plasmodium falciparum 3D7 (PF3D7_0213400), sequence (Q7YTF7 1-343): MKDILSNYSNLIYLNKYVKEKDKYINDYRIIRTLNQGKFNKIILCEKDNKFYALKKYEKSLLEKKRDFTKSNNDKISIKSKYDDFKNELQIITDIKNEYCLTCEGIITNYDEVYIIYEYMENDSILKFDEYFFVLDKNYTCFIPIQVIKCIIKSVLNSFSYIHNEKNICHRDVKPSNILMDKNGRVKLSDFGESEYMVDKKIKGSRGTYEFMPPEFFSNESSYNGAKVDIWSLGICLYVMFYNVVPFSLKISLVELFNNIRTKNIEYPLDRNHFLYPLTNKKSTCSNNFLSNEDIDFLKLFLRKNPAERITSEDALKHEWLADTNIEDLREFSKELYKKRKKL
Calcium-dependent protein kinase 1 (Plasmodium falciparum (isolate 3D7)), sequence (P62344 whole entry, looked up): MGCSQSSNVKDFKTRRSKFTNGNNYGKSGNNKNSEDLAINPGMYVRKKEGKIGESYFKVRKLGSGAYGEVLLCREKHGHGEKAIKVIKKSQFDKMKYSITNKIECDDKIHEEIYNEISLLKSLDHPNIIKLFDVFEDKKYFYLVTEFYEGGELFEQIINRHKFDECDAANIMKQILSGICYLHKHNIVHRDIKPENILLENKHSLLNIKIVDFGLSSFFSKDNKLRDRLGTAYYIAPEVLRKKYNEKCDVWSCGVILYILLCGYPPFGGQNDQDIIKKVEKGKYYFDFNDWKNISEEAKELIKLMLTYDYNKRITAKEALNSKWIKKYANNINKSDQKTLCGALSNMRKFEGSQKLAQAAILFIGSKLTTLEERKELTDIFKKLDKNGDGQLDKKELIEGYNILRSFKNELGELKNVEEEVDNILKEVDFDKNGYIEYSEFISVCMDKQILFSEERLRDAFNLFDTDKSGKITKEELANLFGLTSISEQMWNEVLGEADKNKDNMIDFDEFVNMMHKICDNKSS
Plasmodium falciparum protein kinase 6 (PK6, PF3D7_1337100), sequence (Q8IDW1 1-305): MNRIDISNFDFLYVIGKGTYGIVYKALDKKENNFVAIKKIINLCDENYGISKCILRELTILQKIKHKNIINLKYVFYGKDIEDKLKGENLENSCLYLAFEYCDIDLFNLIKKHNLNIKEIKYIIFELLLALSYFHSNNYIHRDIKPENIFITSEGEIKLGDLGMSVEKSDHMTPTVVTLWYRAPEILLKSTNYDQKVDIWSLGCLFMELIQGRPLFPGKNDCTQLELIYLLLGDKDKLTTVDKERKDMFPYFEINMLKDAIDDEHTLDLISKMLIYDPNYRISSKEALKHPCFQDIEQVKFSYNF
L-lactate dehydrogenase (Plasmodium falciparum (isolate CDC / Honduras)), sequence (Q27743 whole entry, looked up): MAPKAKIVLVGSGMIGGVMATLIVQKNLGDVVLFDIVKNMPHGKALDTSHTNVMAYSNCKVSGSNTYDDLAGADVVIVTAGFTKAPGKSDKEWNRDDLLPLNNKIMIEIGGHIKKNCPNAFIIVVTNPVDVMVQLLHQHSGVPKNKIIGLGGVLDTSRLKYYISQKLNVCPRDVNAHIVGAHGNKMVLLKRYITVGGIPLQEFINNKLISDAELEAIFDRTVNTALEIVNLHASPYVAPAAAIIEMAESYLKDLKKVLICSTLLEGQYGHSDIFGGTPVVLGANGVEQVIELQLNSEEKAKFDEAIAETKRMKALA

Compound	growth inhibition [1]	inhibition [2]	inhibition [3]	growth inhibition [4]	outcome [5]	outcome [6]	outcome [7]	outcome [8]
COc1cccc(C2(c3cccc(OC)c3)N=C(N)N(CCCc3ccccc3)C2=O)c1	93% (active)	3%	4%	98% (active)	inactive	inactive	inactive	inactive
O=C(Nc1cccc(-c2ccc(-c3nc4ccccc4[nH]3)s2)c1)c1ccncc1	29%	67% (active)	-9%	92% (active)	inactive	inactive	inactive	inactive
CCCN(Cc1nnc(-c2ccco2)o1)C(=O)C1CCCN(C(=O)c2ccc(Cl)cc2)C1 (stereo not drawn)	96% (active)	-3%	-1%	96% (active)	inactive	inactive	inactive	inactive
C[C@H](Cc1ccc(Oc2ccc(C[C@@H](C)NC[C@H](O)c3cccc(Cl)c3)cc2)cc1)NC[C@H](O)c1cccc(Cl)c1	96% (active)	99% (active)	-3%	100% (active)	inactive	inactive	inactive	inactive
CCc1ccc(-n2cc(C(=O)c3cc(Br)ccc3O)cc(C#N)c2=O)cc1	30%	9%	-2%	97% (active)	inactive	inactive	inactive	inactive
COc1ccc2c(NN=Cc3ccc([N+](=O)[O-])cc3)ccnc2c1	98% (active)	-1%	-1%	100% (active)	inactive	inactive	inactive	inactive
Cc1cc(Nc2ccccc2)nc(NCCOc2ccccc2)n1	48%	-5%	-1%	100% (active)	inactive	inactive	inactive	inactive
O=S1N=C(NCCCN(Cc2cccs2)c2ccccn2)C(NCc2ccccc2)=N1 (stereo not drawn)	25%	10%	0%	92% (active)	inactive	inactive	inactive	inactive
COc1cc(-c2nc(-c3ccccc3)c(-c3ccccc3)[nH]2)ccc1OCCN(C)C	100% (active)	-8%	5%	101% (active)	inactive	inactive	inactive	inactive
CN(c1ccc(NC(=O)Nc2cc(C(F)(F)F)ccc2F)cc1)c1ccnc(NCCN2CCCC2)n1	1%	94% (active)	-2%	93% (active)	inactive	inactive	inactive	inactive
OC(CNC1CCCCC1)Cn1c2ccc(I)cc2c2cc(I)ccc21 (stereo not drawn)	93% (active)	10%	2%	100% (active)	inactive	inactive	inactive	inactive
CC1(C)N=C(N)N=C(N)N1OCCc1ccccc1	95% (active)	70% (active)	2%	96% (active)	inactive	inactive	inactive	inactive
CN(C)Cc1cccc2[nH]c(-c3csc(Cc4cc(Cl)ccc4OCc4ccccc4)n3)nc12	77% (active)	14%	-2%	100% (active)	inactive	inactive	inactive	inactive
CC(C)CN1CCCN(Cc2cccc(NC(=O)c3ccc(-c4ccccc4)cc3)c2)CC1	24%	30%	1%	99% (active)	inactive	inactive	inactive	inactive
O=C(NC1CCN(c2ccnc3cc(Cl)ccc23)C1)c1ccccc1F (stereo not drawn)	71% (active)	8%	4%	101% (active)	inactive	inactive	inactive	inactive
CN1CCN(CCCN(Cc2ccc(-c3cccc(CNC4CCCC4)c3)cc2)C(=O)/C=C/c2ccccc2)CC1	87% (active)	36%	4%	100% (active)	inactive	inactive	inactive	inactive
Nc1nccc2ccc(-c3ccc(Oc4ccccc4)cc3)cc12	80% (active)	36%	-3%	98% (active)	inactive	inactive	inactive	inactive
CCN(CC)C(=O)C1CCN(C(C(=O)N2CCN(CC(=O)N3CCCC3)CC2)c2cc3ccccc3o2)CC1 (stereo not drawn)	4%	-11%	-7%	98% (active)	inactive	inactive	inactive	inactive
CCOc1cccc2nc(NCCCNCc3ccc(Cl)c(Cl)c3)cc(NCCCNCc3ccc(Cl)c(Cl)c3)c12	58% (active)	96% (active)	-5%	98% (active)	inactive	inactive	inactive	inactive
NC1CCN(CCc2ccc(NS(=O)(=O)c3cccc4ccccc34)cc2)CC1	4%	21%	4%	94% (active)	inactive	inactive	inactive	inactive
O=C(Nc1ccsc1)Nc1cccc(-c2cccc(-c3nc4ccccc4[nH]3)c2)c1	55% (active)	61% (active)	-7%	101% (active)	inactive	inactive	inactive	inactive
